Among the data in PubChem BioAssay AID463173 (ICCB-Longwood Screening Facility, Harvard Medical School, 2010) are survival values, retold here.

About 4,300 (8.3%) of roughly 52,000 compounds were called active. Rule as the data show it: active = survival mostly below about 52% (no sharp cut-off); inactive = mostly above about 56%. Shown is part of a subset that was picked to be rich in actives.

This assay deals with DeltatarO mutant. Put plainly: growth inhibition of S. aureus wild type versus tarO mutant, primary screen, teichoic acid synthesis inhibitors, RN4220, OD600 (AID 463173). The note with it: OD600, 18 h, stronger effect = lower value, screened at 18.75 µg/mL (by protocol).
As for `COC(=O)c1ccc(NC(=O)N2CCN(c3nnc(C)c4c(C)n(-c5ccccc5)nc34)CC2)cc1`, the survival was 65% (inactive).

Take `COc1ccc(CNC(=O)c2cc3c(s2)-c2c(C)cccc2OC3)cc1`: the survival was 87% (inactive).

Turning to `CCn1cc(C(=O)N2CCN(c3cccc(Cl)c3)CC2)c2cc(OC)c(OC)cc2c1=O`, the survival is 54% (inactive).

Consider `COC(=O)CSc1nc2c(cc1C#N)CCCC2`, for which the survival was 106% (inactive).

For `CCOc1ccc(NC(=O)Cn2cc(S(=O)(=O)c3ccc(C)cc3)c(=O)c3cc(F)ccc32)cc1`, the survival is 74% (inactive).

In the case of `CCNc1ccc(-c2nc(-c3ccco3)no2)cc1[N+](=O)[O-]`, the survival was 51% (inactive).

In the case of `Cc1ccc2onc(CC(=O)N3CCN(c4ccc(F)cc4)CC3)c2c1`, the survival was 41% (active).

Regarding `COc1ccc(OC)c(CNC(=O)c2cnc(N(C)C)nc2)c1`, the survival was 71% (inactive).

`CCCCc1nn2c(=O)cc(COC(=O)c3ccc(NC(=O)C(CC)CC)cc3)nc2s1`: the survival is 94% (inactive).

In the case of `O=C(Nc1ccccc1F)C(c1ccccc1)N1Cc2ccccc2C1=O` (stereo not given), the survival was 72% (inactive).

Consider `CCOC(=O)c1c(NC(=O)c2cc(-c3ccc(Br)cc3)on2)sc(C(C)=O)c1C`, for which the survival was 88% (inactive).

With `O=C(NCc1ccco1)C(Sc1ccccc1)c1ccccc1` (stereo not given), the survival is 101% (inactive).

Turning to `Nc1c(C(=O)Nc2cccc(F)c2)sc2nc(-c3cccs3)ccc12`, the survival is 69% (inactive).

In the case of `CCOC(=O)c1c(C)oc2nc(C)nc(NCCc3ccc(OC)c(OC)c3)c12`, the survival is 94% (inactive).

For `CCOc1ccc(-n2c(=O)c3c(C)c(C)sc3n(CC(=O)N3CCC(C)CC3)c2=O)cc1`, the survival is 71% (inactive).

Consider `O=C(Nc1nnc(S(=O)(=O)N2CCCc3ccccc32)s1)c1ccccc1`, for which the survival was 27% (active).

`COc1ccc(C2c3c(-c4ccccc4O)n[nH]c3C(=O)N2CCc2ccccc2)cc1` (stereo not given): the survival was 21% (active).

For the compound `Cc1ccc(S(=O)(=O)NCC2CCC(C(=O)NCCc3ccccc3)CC2)cc1` (stereo not given), the survival is 81% (inactive).

As for `CCCCN(Cc1ccccc1)S(=O)(=O)c1ccc2c(c1)CC(C)N2C(=O)CC` (stereo not given), the survival is 99% (inactive).

`COCCN(Cc1cc2cc3c(cc2nc1Cl)OCO3)C(=O)Nc1ccccc1OC`: the survival was 92% (inactive).

Turning to `Cc1cc(C)cc(Nc2ncnc3onc(-c4ccc(F)cc4)c23)c1`, the survival was 84% (inactive).

For the compound `O=C(CSc1nc(-c2cccs2)nc2cc(=O)[nH]n12)Nc1ccccc1Cl`, the survival is 76% (inactive).

As to `CCOC(=O)c1sc(N/C=C(\C#N)c2nc3cc(Cl)ccc3o2)c(C#N)c1C`, the survival was 81% (inactive).

Turning to `COc1cc(OC)c(OC)cc1CN1CCN(S(=O)(=O)c2ccc(NC(C)=O)cc2)CC1`, the survival was 79% (inactive).

For the compound `O=C(NCc1ccc(Cl)cc1)C1CCN(C(=O)c2cnn(-c3ccccc3)c2-n2cccc2)CC1`, the survival was 65% (inactive).

Take `CCOc1ccc(Nc2cc(C(=O)NCc3ccccc3Cl)c3ccccc3n2)cc1`: the survival is 86% (inactive).

Consider `CCCc1ccc(OCC(=O)Nc2sc3c(c2C(=O)OCC)CCC(C(C)(C)C)C3)cc1` (stereo not given), for which the survival was 125% (inactive).

In the case of `CCn1c(=NC(=O)c2ccc3c(c2)OCCO3)sc2c(C)ccc(OC)c21`, the survival is 120% (inactive).

As to `On1ccc2c(Br)cncc21`, the survival was 94% (inactive).

Turning to `O=C(Nc1ccc(F)c(Cl)c1)N1CC=C(c2c[nH]c3ccccc23)CC1`, the survival is 77% (inactive).

For `Cc1ccc(-n2c(=O)c3ccc(C(=O)NCc4ccco4)cc3n(CC(=O)Nc3ccc(C)c(F)c3)c2=O)cc1`, the survival is 84% (inactive).

In the case of `Cc1ccc(OCC(=O)Nc2ccc(C(=O)OCc3cc(=O)n4nc(C5CC5)sc4n3)cc2)cc1`, the survival was 72% (inactive).

`COc1ccc(-c2oc3ncn4nc(-c5ccccc5O)nc4c3c2-c2ccc(OC)cc2)cc1`: the survival was 62% (inactive).

For `NNC(=O)C1CCN(S(=O)(=O)c2ccccc2N)CC1`, the survival is 95% (inactive).

Turning to `Clc1cccc(-c2ccc(CNCCSc3nnnn3-c3ccccc3)o2)c1`, the survival is 30% (active).

Consider `COc1ccc(CNC(=O)c2ccc(N3CCCC3)c(NC(=O)NCc3ccc(F)cc3)c2)cc1`, for which the survival is 93% (inactive).

In the case of `CCOc1ccc2oc(=O)cc(CN3CCN(C(=O)c4ccc(F)cc4)CC3)c2c1`, the survival was 31% (active).

For `O=C(Nc1ccc(F)cc1)[C@H](Cc1ccccc1)N1Cc2ccccc2C1=O`, the survival was 89% (inactive).

For the compound `Cc1ccc(O)c(C(CC(=O)NCC2(c3ccccc3)CCCC2)c2ccccc2)c1` (stereo not given), the survival is 82% (inactive).

`Cc1ccccc1CN1C(=O)c2ccccc2Sc2ccc(C(=O)NCc3ccccc3)cc21`: the survival is 37% (active).

Take `CCc1ccc2oc(C(=O)Nc3ccccc3OC)cc(=O)c2c1`: the survival was 49% (inactive).

With `Cc1ccc2c(CNCC(C)c3ccccc3)c(C(=O)O)n(Cc3ccccc3C)c2c1` (stereo not given), the survival is 70% (inactive).

Take `CCOc1cc(C(=O)Nc2ccc(-c3nc4ncccc4o3)cc2C)cc(OCC)c1OCC`: the survival was 52% (active).

As to `COc1ccc(C)cc1S(=O)(=O)N1CCN(c2cccc(Cl)c2)CC1`, the survival is 59% (inactive).

Consider `CC(=O)N1CCOc2cc(S(=O)(=O)NCc3ccccc3Cl)c(Cl)cc21`, for which the survival was 76% (inactive).

Turning to `COc1ccc(NC(=O)c2ccc(CN3C(=O)CCn4nc(C)cc43)cc2)c(OC)c1`, the survival is 99% (inactive).

As to `O=C(NCC(c1ccco1)S(=O)(=O)c1cccs1)c1ccc(Cl)cc1` (stereo not given), the survival was 102% (inactive).

Regarding `COc1ccc(CCNC(=O)c2cc3c(=O)n(C)c4ccccc4c3s2)cc1OC`, the survival was 65% (inactive).

Regarding `COc1ccc(C(=O)Nc2nnc(S(=O)(=O)N3CCCc4ccccc43)s2)cc1`, the survival is 49% (inactive).

Consider `CC(C)c1noc(-c2ccccc2OCC(=O)Nc2ccc([N+](=O)[O-])cc2)n1`, for which the survival is 61% (inactive).

As for `COc1cccc(CN2C(=O)N(c3ccc(C)cc3)C(=O)C2CC(=O)Nc2cc(OC)cc(OC)c2)c1` (stereo not given), the survival was 144% (inactive).

`CNC(=O)c1c(NC(=O)c2nc(SCc3ccc(C)cc3)ncc2Cl)sc2c1CCCC2`: the survival was 37% (active).

For the compound `Cc1ccc(O)c(NC(=O)CCS(=O)(=O)c2nc(-c3cccs3)cc(C(F)(F)F)n2)c1`, the survival was 51% (inactive).

As for `CCNC(=O)c1ccc(-n2c(-c3ccccc3)cc3c2CCCCC3)cc1`, the survival was 43% (active).

`CCOC(=O)c1c(C)[nH]c(C)c1S(=O)(=O)NCC(=O)Nc1ccc(CC)cc1`: the survival was 96% (inactive).

Regarding `Cc1ccc(CNC(=O)C2CCN(S(=O)(=O)c3ccc(F)cc3)CC2)cc1`, the survival was 62% (inactive).

Consider `CCOC(=O)Cn1cc2c(c1-c1ccc(Cl)cc1)c(=O)n(C)c(=O)n2C`, for which the survival is 60% (inactive).

For the compound `COc1ccc(C)cc1NC(=O)C1CCN(S(=O)(=O)c2cccc3nonc23)CC1`, the survival was 108% (inactive).

`O=S(=O)(NCc1nc2cccnc2n1Cc1ccccc1Cl)c1ccc(F)c(Cl)c1`: the survival was 87% (inactive).

For `CC(C)(C)c1ccc(CN(Cc2ccco2)c2cnc(S(C)(=O)=O)nc2C(=O)Nc2ccc(F)cc2)cc1`, the survival was 102% (inactive).
